Assay results as given in the supplement of paper PMC3484114.
± gives the standard deviation.

System: OVCAR-3-derived ovarian cancer stem-like cells (spheroids)
Assay: cell growth relative to untreated control; higher = more growth (less inhibition)
Details: 2.29 µM; 96 h
In short: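 After trypsin dissociation, OVCAR-3 spheroid-derived stem-like cells were placed in ultra-low attachment 96-well plates at 50,000 cells/mL in stem cell medium and preincubated for 24 h. Treatment at 2.29 uM followed for 96 h at 37°C, 5% CO2, with 4 replicate wells per compound. A 4 h TOX8 resazurin fluorescence read (ex 560/em 590 nm) gave viability, from which percent growth relative to untreated wells was derived after blank subtraction and Grubbs outlier removal.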

Compound	cell growth [%]
NC1=C(Br)C(=O)c2ncccc2C1=O	15.3 ± 3.8
COC(=O)c1ccc(=O)c2nc3/c(=C/O)c(O)cc(=O)c3[nH]c12	109 ± 44
CCOC(=O)CCn1ncc(Cl)c(Cl)c1=O	74.8 ± 21
COC(=O)C1(C)CCCC2(C)C3CCC4CC3(C=C4CO)CCC12 (centres undefined)	95.7 ± 14
COc1ccc(Cc2nc3ccccc3s2)cc1OC	98.9 ± 21
Cc1ccc2ccc3ccc(C)nc3c2n1	18.5 ± 10
CN(C)c1ccc(C=c2c3ccccc3n3c2cc(-c2ccc(Cl)cc2)[n+]3C)cc1	39.7 ± 12
CC(C)C1=CC2=CC[C@@H]3[C@](C)(CCC[C@@]3(C)C(=O)O)[C@H]2CC1	114 ± 10
COc1ccc(-c2cc(=O)c3c(O)cc(O)cc3o2)cc1OC	4.9 ± 3.4
NC(=O)c1c([N+](=O)[O-])cc(C(F)(F)F)cc1[N+](=O)[O-]	63.9 ± 13
COc1ccccc1[S+]([O-])Nc1ccccc1 (centres undefined)	117 ± 25
Nc1ccc2c(c1)S(=O)(=O)c1cc(N)ccc1-2	112 ± 21
COC(=O)C1c2cc3c(c(O)c2C(OC2OC(C)C(OC)C(C)(OC)C2OC)CC1(C)O)C(=O)c1c(O)cc2c(c1C3=O)OC1OC2(C)C(O)C(N(C)C)C1O (centres undefined)	51.8 ± 47
COc1ccc(/C=C2\CCc3ccccc3C2=O)cc1OC	95.7 ± 11
CCOC(=O)Cc1c(C)c2cc(C(=O)c3ccccc3)c(O)cc2oc1=O	98 ± 18
C[C@]12C=CC(=O)C=C1[C@@H](F)C[C@H]1[C@@H]3CC[C@](O)(C(=O)CO)[C@@]3(C)C[C@H](O)[C@@]12F	80 ± 22
O=C(CC(=O)c1ccccc1NC1=Cc2ccccc2C(=O)C1=O)C(=O)NC1=C(Cl)C(=O)c2ccccc2C1=O	33.3 ± 13
COc1ccc(OC)c2nc3c(C(=O)NCCN(C)C)cccc3nc12	119 ± 27
CN1c2c(nc(N)[nH]c2=O)NCC1CCNc1ccc(C(=O)NC(CCC(=O)O)C(=O)O)cc1 (centres undefined)	101 ± 20
COc1ccc(NC(=O)C(=O)/C=C(\O)c2ccccc2)cc1	107 ± 46

Compound	cell growth [%]
Cc1ccc(NC(=O)c2cccc([N+](=O)[O-])c2O)c([N+](=O)[O-])c1	86.3 ± 17
COC(=O)C[S+]([O-])c1ccccc1 (centres undefined)	84.6 ± 18
N#CC(c1ccccc1)N(CCCCCCN(C(=O)c1ccccc1)C(C#N)c1ccccc1)C(=O)c1ccccc1 (centres undefined)	122 ± 23
COc1ccc2oc(-c3ccncc3)cc(=O)c2c1	122 ± 9.1
COc1ccc(C2c3cc4c(c(OC)c3CC3OCC(=O)C32)OCO4)cc1OC (centres undefined)	41.3 ± 11
Cc1cc(O)c(C(C)C)cc1C1(c2cc(C(C)C)c(O)cc2C)OC(=O)c2ccccc21	104 ± 32
CCC1=C(C[C@H]2NCCc3cc(OC)c(OC)cc32)C[C@H]2c3cc(OC)c(OC)cc3CCN2C1	21.1 ± 7.4
c1ccc2c(c1)nnn1c3cnccc3nc21	58.8 ± 9.3
CCN1CCC(O)(/C=C/c2ccc(C)cc2)C(C(=O)/C=C/c2ccc(C)cc2)C1 (centres undefined)	98.5 ± 13
O=C1c2ccccc2C(=O)c2c(O)c(O)cc(O)c21	25.5 ± 6.6
O=c1oc2ccccc2cc1-c1ccc([N+](=O)[O-])cc1	38.6 ± 7.1
COc1ccc2cc1Oc1ccc(cc1)CC1c3c(cc(OC)c4c3Oc3cc5c(cc3O4)CCNC5C2)CCN1C (centres undefined)	71.8 ± 23
Nc1ncnc2c1nc(Cl)n2[C@@H]1O[C@@H]2COP(=O)(O)O[C@H]2[C@H]1O	115 ± 43
O=C1NC(=O)[C@H]2[C@H]3C=C[C@@H]([C@@H]12)[C@@H]1[C@H]2C(=O)NC(=O)[C@H]2[C@H]31	121 ± 29
CN(C)CCCCN1CCc2c(n(C)c3ccccc23)C1=O	101 ± 13
CN(C)c1ccc(/C=N/N=C2\C(=O)Nc3c(Cl)cc(Cl)cc32)cc1	106 ± 28
CCN(CC)CCNC(=O)c1nn(-c2ccc(Cl)cc2)c2c1CCc1cc(OC)ccc1-2	79.1 ± 11
NC1(CCNC(=O)c2ccccc2)CCN(C(=O)c2ccccc2)CC1	118 ± 19
CCOC(=O)Nc1cc2c(c(N)n1)N=C(c1ccccc1)CN2	89.9 ± 15
